According to PubChem BioAssay (NCATS):
Inconclusive results are not listed. A number with no mark means an inactive call. The source made the active and inactive calls. Calls follow the shape of the dose curve; as a rule, active = well fitted cell-killing curve with a large enough effect; inconclusive = small, poorly fitted or top-dose-only effect; inactive = flat fitted curve, though single readings scatter. Non-standard residues stand in square brackets, D forms with d. Residues, ends and D or L forms follow the SMILES beside them. *: point of attachment. Nva = CCC[C@H](N)C(=O)O; Cbz = O=C(OCc1ccccc1)*

assay: qHTS of pediatric cancer cell lines to identify multiple opportunities for drug repurposing: Primary screen for TC32 cells (AID 1347089); conditions: TC32 Ewing sarcoma viability, CellTiter-Glo luminescence, 48 h; series mostly up to 45.8 µM; activity change, negative = cytotoxic: at the top concentration; also: nearly all actives have a fitted effect of over 60% in size
Source text: Drug repurposing or repositioning has been offered as a strategy for drug development in oncology programs. This approach has special potential for childhood cancers and other rare or orphan diseases, where the expected return on new drug development has been a disincentive to pharmaceuticals.
In this project we exploit the poly-pharmacology of drugs to discover new indications via phenotypic screening of a panel of 19 well-characterized cell lines derived from solid tumors seen in children and adolescents. The goal is to identify approved drugs with previously unrecognized anticancer properties that has the potential to reveal new mechanisms and biological processes involved in carcinogenesis or drug resistance. We employed a titration-based paradigm (quantitative high-throughput screening or qHTS), where all compounds were tested at multiple concentrations for their effect on cell viability. Concentration-response curves (CRCs) were derived directly from the primary screen, and both potency and efficacy values were used to identify compounds with robust bioactivity profiles. We screened the NIH Chemical Genomics Center (NCGC) Pharmaceutical Collection (NPC) and Mechanism Interrogation Plate (MIPE) small molecule collections of approved and investigational compounds against these cell lines; and measured metabolically active cells after 48 hours of compound treatment as a proxy for cell viability.
Assay Submitter: Nathalia J. Martinez, National Center for Advancing Translational Sciences, National Institutes of Health, Rockville, MD, USA; email: natalia.martinez@nih.gov
[1] Shen, M et al. Quantitative high-throughput phenotypic screening of pediatric cancer cell lines identifies multiple opportunities for drug repurposing. Oncotarget 2017 Dec 19;9(4):4758-4772. PMID 29435139.
The cells were obtained from University of North Carolina (UNC), Pediatric Preclinical Testing Program (PPT), and Coriell Institute (CI).
qHTS cell viability assay:
Cells were assayed in growth media at a density of 500-1,000 cells/well. Five microliters of cells were dispensed into 1,536-well, white, solid-bottom, TC-treated plates (Greiner Bio One) using a multidrop dispenser and incubated at 37 degrees C, 5% CO2, under a humidified atmosphere for 5 hours. Twenty-three nanoliters of compounds and controls (neutral control DMSO or positive control bortezomib at final concentration of 2.3 uM) were subsequently transferred by Kalypsys pintool. For primary screens, the MIPE collection was tested at 11-point dilutions (final concentrations range from 0.78 nM to 46 µM) and the NPC collection at 8-point dilutions (final concentrations range from 0.59 nM to 46 µM). Compounds tested in follow-up screens were assayed at 11-point dilutions. Cells were incubated for 48 hours, followed by addition of 3 uL of CellTiter-Glo (Promega). After a 15min incubation at room temperature, samples were analyzed for luminescence intensity using a ViewLux High-throughput CCD imager equipped with clear filters.
% is scaled to controls: 0 for no effect and ±100 for the full control effect; potency is read from the fitted curve at half-maximal effect.

Compound | Potency | activity change, negative = cytotoxic
CCC[C@@H](C=O)NC(=O)[C@H](CC(C)C)NC(=O)[C@H](CC(C)C)NC(=O)OCc1ccccc1 (Cbz-Leu-Leu-[Nva]-aldehyde) | 3.7 µM (active) | –
CC(C)N1[N]C(=C2C=c3cc(O)ccc3=N2)c2c(N)ncnc21 | 2.94 µM (active) | –
CC(C)N(CC[C@H](c1ccccc1)c1cc(CO)ccc1O)C(C)C | – | 8.98%
c1ccc2c(Oc3nc(Nc4ccc(N5CCOCC5)cc4)c4ncn(C5CCCCC5)c4n3)cccc2c1 | – | 9.11%
C#C[C@]1(O)CC[C@@H]2[C@@H]3CCc4cc(O)ccc4[C@H]3CC[C@@]21C | – | -4.62%
CC[C@]12C=CCN3CC[C@@]4(c5cc([C@@]6(C(=O)OC)C[C@H]7C[C@@H](C(C)(F)F)CN(Cc8c6[nH]c6ccccc86)C7)c(OC)cc5N(C)[C@H]4[C@@](O)(C(=O)OC)[C@H]1OC(C)=O)[C@@H]32 | 0.0587 µM (active) | –
CC1(C)[C@H](O[C@H]2O[C@H](C(=O)O)[C@@H](O)[C@H](O)[C@H]2O[C@@H]2O[C@H](C(=O)O)[C@@H](O)[C@H](O)[C@H]2O)CC[C@@]2(C)[C@H]1CC[C@]1(C)[C@H]2C(=O)C=C2[C@H]3C[C@@](C)(C(=O)O)CC[C@]3(C)CC[C@]21C | – | 10.6%
CCS(=O)(=O)Nc1ccc2[nH]c(O)c(C(=Nc3ccc(CN4CCCCC4)cc3)c3ccccc3)c2c1 | 0.131 µM (active) | –
C[C@H](NCc1ccc(OCc2cccc(F)c2)cc1)C(N)=O | 18.6 µM (active) | –
CCCc1nc(C(C)(C)O)c(C(=O)O)n1Cc1ccc(-c2ccccc2-c2nn[nH]n2)cc1 | – | 12.4%
CCC(C=C[C@@H]1OC(=O)C=C[C@H]1C)=C[C@H](C)CC=CC(C)=C[C@@H](C)C(=O)[C@@H](C)[C@H](O)[C@@H](C)CC(C)=CC(=O)O | 0.0777 µM (active) | –
Nc1ccn(C[C@@H](CO)OCP(=O)(O)O)c(=O)n1 | – | 8.56% [at 16 µM]
CCCCCCCCCCCCc1ccc(S(=O)(=O)Nc2nncs2)cc1 | – | -4.2%
COc1cc([C@@H]2c3cc4c(cc3[C@H](O)[C@H]3COC(=O)[C@@H]23)OCO4)cc(OC)c1OC | 0.739 µM (active) | –
COc1cc(N2CCC(C(N)=O)CC2)ccc1Nc1nc(N)c(Cl)c(Nc2ccccc2S(=O)(=O)C(C)C)n1 | 2.62 µM (active) | –
Cn1cc(-c2ccc3ncc(Cc4ccc5ncccc5c4)n3n2)cn1 | – | 19%
CCN(CC)CCCCNc1ncc2c(n1)N(C)C(=O)N(c1c(Cl)c(OC)cc(OC)c1Cl)C2 | 23.4 µM (active) | –
C=CC1=C(C(=O)O)N2C(=O)[C@@H](NC(=O)C(=NO)c3csc(N)n3)[C@H]2SC1 | – | 6.45%
CCOC(=O)N1CCN([N+]([O-])=NOc2ccc([N+](=O)[O-])cc2[N+](=O)[O-])CC1 | – | 6.42%
COC(=O)C1C2CC3c4[nH]c5cc(OC)ccc5c4CCN3CC2CC(OC(=O)c2cc(OC)c(OC)c(OC)c2)C1OC (stereo not given) | – | 6.68%

Compound | Potency | activity change, negative = cytotoxic
CCc1cnn2c(NCc3ccc[n+]([O-])c3)cc(N3CCCC[C@@H]3CCO)nc12 | 0.131 µM (active) | –
Cc1[nH]c(C=C2C(=O)Nc3ccccc32)c(C)c1CCC(=O)O | 7.39 µM (active) | –
Nc1cccc2c1C(=O)N(C1CCC(=O)NC1=O)C2=O (stereo not given) | – | 9.45%
COC(=O)[C@H](CCCN=C(N)N)NS(=O)(=O)c1ccc(C)cc1 | – | 12.6%
COc1ccc(S(=O)(=O)Nc2cc(-c3c(O)ccc4ccccc34)c(O)c3ccccc23)cc1 | – | 9.5%
OCc1ccccc1O[C@@H]1O[C@H](CO)[C@H](O)[C@H](O)[C@H]1O | – | 4.14%
C[C@@H]1CC[C@@]2(OC1)OC1CC3C4CC=C5CC(O)CCC5(C)C4CCC3(C)C1[C@@H]2C (stereo not given in full) | – | 20.9%
O=C(Nc1ccc(Oc2ccnc3[nH]ccc23)c(F)c1)c1cccn(-c2ccc(F)cc2)c1=O | – | 11.8%
CCC[C@H]1C[C@H](C(=O)N[C@@H]([C@@H]2O[C@@H](SC)[C@@H](O)[C@@H](O)[C@@H]2O)[C@H](C)Cl)N(C)C1 | – | -1.63%
C#CCC(Cc1cnc2nc(N)nc(N)c2n1)c1ccc(C(=O)N[C@@H](CCC(=O)O)C(=O)O)cc1 (stereo not given in full) | 0.037 µM (active) | –
C[C@@H]1C(=O)O[C@H]2CC34[C@H]5C[C@@H](C(C)(C)C)C36[C@H](OC(=O)[C@@H]6O)O[C@@]4(C(=O)O5)[C@]21O (stereo not given in full) | – | 3.38%
C=CCNC1=C2C[C@@H](C)C[C@H](OC)[C@@H](O)[C@@H](C)C=C(C)[C@H](OC(N)=O)[C@@H](OC)C=CC=C(C)C(=O)NC(=CC1=O)C2=O | 1.17 µM (active) | –
CCc1cc(C(C)=NOCc2ccc(C3CCCCC3)c(C(F)(F)F)c2)ccc1CN1CC(C(=O)O)C1 | – | 10.6%
Cc1ccc([N+](=O)[O-])cc1S(=O)(=O)N(C)N=Cc1cnc2ccc(Br)cn12 | 0.0829 µM (active) | –
O=C(NCc1ccccc1)[C@H](Cc1ccccc1)NC(=O)[C@@H]1O[C@@H]1C(=O)NCCc1ccc(O)cc1 | – | 0.608%
O=C(O)[C@H](CC(=O)N1C[C@@H]2CCCC[C@H]2C1)Cc1ccccc1 | – | 8.88%
Cc1ccc(O)c(C(CCN(C(C)C)C(C)C)c2ccccc2)c1 (stereo not given) | – | -1.56%
C[C@H]1O[C@H](O[C@H]2[C@H](O)[C@@H](O)[C@@H](O[C@H]3[C@H](O)[C@@H](O)C(O)O[C@H]3CO)O[C@H]2CO)[C@H](O)[C@@H](O)[C@H]1N[C@H]1C=C(CO)[C@@H](O)[C@H](O)[C@@H]1O (stereo not given in full) | – | 7.36%
CCCCCCCCCCCC(CC1OC(=O)C1CCCCCC)OC(=O)C(CC(C)C)NC=O (stereo not given) | – | 0.296%
CCN(C(=O)c1c(O)c2c(Cl)cccc2n(C)c1=O)c1ccccc1 | – | 14.7%
